What all share (assay): NCI-60 one-dose screen, 48 h (100 = growth as untreated, 0 = no growth, -100 = all killed)
Test [1] concerns NCI-H23 lung. The following applies: 10 µM unless noted.
The subject of test [2] is NCI-H226 lung. Particulars: 10 µM unless noted.
Test [3] relates to NCI-H322M lung. The following applies: 10 µM unless noted.
Test [4] has as its system HOP-62 NSCLC. The following applies: 10 µM unless noted.
In test [5] the test system is NCI-H460 lung. The following applies: 10 µM unless noted.
The test system of test [6] is HOP-92 NSCLC. The following applies: 10 µM unless noted.
The test system of test [7] is NCI-H522 lung. Particulars: 10 µM.
Test [8] relates to 786-0 renal. The following applies: 10 µM unless noted.
Test [9] relates to COLO 205 colon. Particulars: 10 µM unless noted.
Test [10] relates to DU-145 prostate. The following applies: 10 µM unless noted.
The test system of test [11] is K-562 leukemia. The following applies: 10 µM unless noted.
Test [12] has as its system MALME-3M melanoma. The following applies: 10 µM unless noted.
For test [13], the system named is MDA-MB-231 breast. The following applies: 10 µM unless noted.
In test [14] the test system is RXF 393 renal. Particulars: 10 µM unless noted.
In test [15] the test system is SF-268 CNS. Particulars: 10 µM unless noted.
The test system of test [16] is SF-295 CNS. Particulars: 10 µM unless noted.
Test [17] relates to SF-539 CNS. The following applies: 10 µM unless noted.
For test [18], the system named is UACC-257 melanoma. The following applies: 10 µM unless noted.
For test [19], the system named is M14 melanoma. Particulars: 10 µM unless noted.

This is part of a sample that, as a whole, favours compounds with a hit. Of some 83,000 tested, about 20% had one in any assay.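 Method: cells in 96-well plates; compound added at one concentration; 48 h incubation; percent growth measured; values under 10 scored active.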 A number with no mark means an inactive call. Active and inactive are the calls of the source.

`Cc1ccc(/C=C/C(=O)c2ccc(F)cc2)s1`: the growth was 85% in [1]; 85.1% in test [2]; 94.2% in test [3]; 103% in test [4]; 80.6% in test [5]; 64% in test [6]. Besides, the growth is 62.8% in test [7]; 76.7% in test [8]; 108% in test [9]; 90.8% in [10]; 38.1% in test [11]; 78.9% in test [12]. Also, the growth is 105% in [13]; 84.8% in test [14]; 92.2% in [15]; 88.5% in test [16]; 103% in [17]; 90.3% in test [18]. Moreover, the growth in [19] is 95.1%.
Take `C[C@]12CCC(=O)C=C1CCC1C2[C@@H](O)C[C@@]2(C)C1CC[C@]2(O)C(=O)COC(=O)CCC(=O)O` (stereo not given in full): the growth was 106% in [1]; 77.4% in [2]; 95.4% in test [3]; 112% in test [4]; 102% in [5]; 60.6% in test [6]. In addition, the growth was 107% in test [7]; 116% in test [8]; 110% in test [9]; 118% in test [10]; 117% in [11]; 81.7% in test [12]. The growth was 94.7% in [13]; 121% in test [14]; 107% in test [15]; 117% in test [16]; 97% in test [17]; 114% in [18]. The growth in [19] was 104%.
Consider `CCSc1nc(-c2ccc(F)cc2)c(C#N)c(=O)[nH]1`, for which the growth in test [1] is 95.2%; in [2] it was 98.7%; in test [3], 101%; in test [4], 110%; in test [5], 108%; in test [6] it was 131%. Besides, the growth in [7] was 96.8%; in test [8] it was 108%; in [9], 126%; in test [10], 122%; in [11] it was 124%; in test [12] it was 85.1%. Further, the growth in test [13] was 114%; in [14], 104%; in test [15] it was 116%; in test [16], 103%; in test [17], 108%; in test [18] it was 102%. Moreover, in [19], the growth was 110%.
For the compound `O=C1Nc2ccc(Cl)cc2/C1=C/c1cccs1`, the growth in test [1] is 88.9%; in test [2], 88.7%; in test [3] it was 90.5%; in [4], 80.8%; in test [5], 93.4%; in test [6], 93.7%. Further, the growth in test [7] is 96.2%; in test [8], 108%; in test [9], 117%; in test [10] it was 105%; in [11] it was 103%; in test [12], 95.9%. Moreover, the growth in [13] was 70.6%; in test [14], 94.3%; in test [15] it was 88.8%; in [16], 94.3%; in test [17], 85.3%; in test [19] it was 101%.
On to `COc1ccc2c(c1)[n+](=O)c(/C=C/C(=O)c1cc(OC)c(OC)c(OC)c1)c(C)n2[O-]`, for which the growth in [1] is 80%; in test [2] it was 84.5%; in test [3] it was 110%; in test [4], 94.3%; in test [5], 81.8%; in test [6], -22.4% (active). Moreover, the growth was -60.1% (active) in [7]; 67.2% in test [8]; 32% in [9]; 17.5% in test [10]; 2.27% (active) in test [11]; 86% in test [12]. In addition, the growth in test [13] is 84.1%; in [14], 38.5%; in [15] it was 69.4%; in test [16] it was 46.4%; in test [17] it was 70.2%; in test [18] it was 63.6%. Moreover, in test [19], the growth is 63.6%.
As to `CCC(C)C1NC(=O)C(CCNCS(=O)(=O)O)NC(=O)C(NC(=O)C(CCNCS(=O)(=O)O)NC(=O)C(NC(=O)C(CCNCS(=O)(=O)O)NC(=O)CCCCC(C)C)C(C)O)CCNC(=O)C(C(C)O)NC(=O)C(CCNCS(=O)(=O)O)NC(=O)C(CCNCS(=O)(=O)O)NC(=O)C(C(C)CC)NC1=O` (stereo not given), the growth was 66.6% in [1]; 77% in [2]; 70.3% in [3]; 46.8% in test [4]; 48.8% in test [5]; 95.8% in test [6]. Further, the growth in [7] is 10.5%; in test [8] it was 93.1%; in test [9], 1.57% (active); in test [10], 117%; in test [11], 20.2%; in test [12], 48.9%. Further, the growth in test [13] was 51.9%; in test [14] it was 47.4%; in test [15], 72.9%; in test [16], 86.6%; in [17] it was 27.3%; in test [18], 84.3%. Also, the growth in test [19] was 34.7%.
In the case of `CCSc1nc(Nc2ccc(S(=O)(=O)Nc3ccon3)cc2)c(C#N)c(-c2cccc(Br)c2)n1`, the growth in [1] is 101%; in test [2] it was 77.2%; in test [3], 74.3%; in [4], 93.9%; in test [5], 106%; in [6], 90.2%. In addition, the growth in [7] was 87.3%; in test [8] it was 94.8%; in test [9], 117%; in test [10] it was 112%; in test [11], 77.9%; in test [12], 105%. The growth in [13] was 97%; in [14], 94.7%; in test [15], 99.3%; in test [16], 82%; in test [17] it was 82.2%; in test [18], 115%. In addition, in test [19], the growth was 104%.
As to `O=Cc1ccccc1C(=O)O`, the growth in [1] was 100%; in [2] it was 100%; in test [3] it was 96.7%; in test [4], 96.7%; in test [5] it was 99.5%; in [6] it was 101%. Besides, the growth was 96.7% in test [7]; 97.4% in [8]; 112% in test [9]; 103% in test [10]; 90.5% in test [11]; 103% in [12]. The growth in test [13] was 109%; in test [14], 125%; in [15], 96.3%; in test [16], 96.9%; in test [17], 94.8%; in [19], 101%.

The record behind these values is PubChem BioAssay (NCI).
